This is an account of results in PubChem BioAssay (Tox21).

Records with an inconclusive call do not appear. Where a call stands in place of a potency, no number is given. The source made the active and inactive calls. Calls come from the whole dose curve; as a rule, active = well fitted curve in the direction sought with a large enough effect in the repeat runs; inconclusive = weak or mixed curves; inactive = no such curve, though single readings can be large; an effect the other way counts as inactive or inconclusive.
Potency is the fitted concentration of half-maximal effect.

The first experiment is described as follows: qHTS assay for identifying genotoxic compounds that show differential cytotoxicity against isogenic chicken DT40 cell lines with known DNA damage response pathways - wild type cell line (AID 743012). Note: nearly all actives have a fitted effect of over 60% in size. The note with it: DT40 wild type chicken cells viability, CellTiter-Glo, 40 h; series mostly up to 68.4 µM. In short, it runs like this: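 Endpoint: CellTiter-Glo luminescence, 30 min RT. Cells: wild type DT40, 300/well. Exposure: compounds in DMSO, 40 h, 37 C/5% CO2, after ~0.5 h pre-incubation.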
On the technique in general: qHTS replaces the single test concentration by a dilution series.
Take `O=C(O)c1ccccc1C(=O)OCc1ccccc1`: the Potency entry was “inactive”.

For the compound `Cc1ccc2c(c1)c1c3n2CCNC3CCC1` (stereo not given), the Potency is 11.9 µM (active).

With `O=C(O)c1ccccc1C(=O)Nc1ccc(S(=O)(=O)Nc2nccs2)cc1`, the Potency entry was “inactive”.

As for `C[C@H](CCC(=O)O)[C@H]1CC[C@H]2[C@@H]3[C@H](O)C[C@@H]4C[C@H](O)CC[C@]4(C)[C@H]3C[C@H](O)[C@]12C`, the Potency entry was “inactive”.

Consider `CC(CC(=O)O)CC(C)(C)C` (stereo not given), for which the Potency entry is “inactive”.

For the compound `CCCOCCOCCOCCO`, the Potency result is “inactive”.

Turning to `COc1ccc(/C=N/NC(=O)c2ccncc2)cc1OC`, the Potency entry was “inactive”.

With `C1=C\CC/C=C\CC/1`, the Potency result was “inactive”.

On to `O=C(O)/C=C/c1ccccc1`, for which the Potency entry was “inactive”.

As for `Cn1c(=O)c2c(ncn2CC2OCCO2)n(C)c1=O`, the Potency entry is “inactive”.

Regarding `Nc1ccc(S(=O)(=O)Nc2ccccn2)cc1`, the Potency result was “inactive”.

For `O=S(=O)(O)CCO`, the Potency result was “inactive”.

Turning to `CCN(CCC#N)c1ccccc1`, the Potency entry was “inactive”.

For `CC(=O)OCCCc1ccccc1`, the Potency result is “inactive”.

Take `CCCCCC(=O)OCC`: the Potency result is “inactive”.

`COCC(=O)Nc1c(I)c(C(=O)NCC(O)CO)c(I)c(C(=O)N(C)CC(O)CO)c1I` (stereo not given): the Potency entry is “inactive”.

In the case of `CCCCCCCCCOCC1CO1` (stereo not given), the Potency result is “inactive”.

With `O=C1NC2NC(=O)NC2N1` (stereo not given), the Potency entry was “inactive”.

On to `COc1cc2c3cc1Oc1cc(ccc1O)C[C@@H]1c4c(cc(OC)c(O)c4Oc4ccc(cc4)C[C@@H]3N(C)CC2)CC[N+]1(C)C`, for which the Potency entry was “inactive”.

On to `O=C(O)C(=O)Nc1cccc(-c2nn[nH]n2)c1`, for which the Potency result is “inactive”.

With `COCCOCCOCCOC`, the Potency result was “inactive”.

As for `CN(C)CCOCCN(C)CCO`, the Potency result is “inactive”.

Consider `CCc1nccnc1C`, for which the Potency result was “inactive”.

As for `SCCSCCS`, the Potency result is “inactive”.

Consider `C=C(C)C(=O)OCCCCCCOC(=O)C(=C)C`, for which the Potency entry was “inactive”.

Turning to `CC(=O)c1ccc(OCC(=O)N2CCCCC2)cc1`, the Potency entry was “inactive”.

As for `Nc1cc(Cl)cc(S(=O)(=O)O)c1O`, the Potency entry is “inactive”.

As for `Cc1ccccc1C(=O)N1CC/C(=N\OS(=O)(=O)O)c2ccc(Cl)cc21`, the Potency result was “inactive”.

With `CCCCCCCC/C=C\CCCCCCCC(=O)OC[C@@H](O)[C@H]1OC[C@H](O)[C@H]1O`, the Potency result was “inactive”.

`CCCCC(=O)N(C)C`: the Potency entry is “inactive”.

On to `CN(C)CCCNCCC#N`, for which the Potency entry is “inactive”.

Take `C=COCCOCCOC=C`: the Potency entry was “inactive”.

Take `Cc1ccc(S(=O)(=O)NC(=O)NC2CCCCCCC2)cc1`: the Potency result is “inactive”.

Regarding `OC(CCN1CCCCC1)(c1ccccc1)c1ccccc1`, the Potency was 13.3 µM (active).

Take `C[N+](C)(C)CC(O)CCl` (stereo not given): the Potency result was “inactive”.

A short description of another experiment: qHTS assay for identifying genotoxic compounds that show differential cytotoxicity against isogenic chicken DT40 cell lines with known DNA damage response pathways - Rev3 mutant cell line (AID 743014). Note: nearly all actives have a fitted effect of over 55% in size. The note with it: chicken DT40 Rev3-/- viability, CellTiter-Glo, 40 h; series mostly up to 68.4 µM.
As for `O=C(O)c1ccccc1C(=O)OCc1ccccc1`, the Potency entry was “inactive”.

Take `Cc1ccc2c(c1)c1c3n2CCNC3CCC1` (stereo not given): the Potency was 11.9 µM (active).

Turning to `O=C(O)c1ccccc1C(=O)Nc1ccc(S(=O)(=O)Nc2nccs2)cc1`, the Potency entry was “inactive”.

As to `C[C@H](CCC(=O)O)[C@H]1CC[C@H]2[C@@H]3[C@H](O)C[C@@H]4C[C@H](O)CC[C@]4(C)[C@H]3C[C@H](O)[C@]12C`, the Potency entry is “inactive”.

Regarding `CC(CC(=O)O)CC(C)(C)C` (stereo not given), the Potency entry was “inactive”.

With `CCCOCCOCCOCCO`, the Potency entry was “inactive”.

Take `COc1ccc(/C=N/NC(=O)c2ccncc2)cc1OC`: the Potency entry was “inactive”.

Regarding `C1=C\CC/C=C\CC/1`, the Potency result was “inactive”.

For `O=C(O)/C=C/c1ccccc1`, the Potency entry is “inactive”.

As to `Cn1c(=O)c2c(ncn2CC2OCCO2)n(C)c1=O`, the Potency result was “inactive”.

Consider `Nc1ccc(S(=O)(=O)Nc2ccccn2)cc1`, for which the Potency entry was “inactive”.

`O=S(=O)(O)CCO`: the Potency entry was “inactive”.

With `CCN(CCC#N)c1ccccc1`, the Potency result is “inactive”.

In the case of `CC(=O)OCCCc1ccccc1`, the Potency entry is “inactive”.

With `CCCCCC(=O)OCC`, the Potency result is “inactive”.

For `COCC(=O)Nc1c(I)c(C(=O)NCC(O)CO)c(I)c(C(=O)N(C)CC(O)CO)c1I` (stereo not given), the Potency entry is “inactive”.

As to `CCCCCCCCCOCC1CO1` (stereo not given), the Potency entry is “inactive”.

Turning to `O=C1NC2NC(=O)NC2N1` (stereo not given), the Potency entry is “inactive”.

Consider `COc1cc2c3cc1Oc1cc(ccc1O)C[C@@H]1c4c(cc(OC)c(O)c4Oc4ccc(cc4)C[C@@H]3N(C)CC2)CC[N+]1(C)C`, for which the Potency result is “inactive”.

With `O=C(O)C(=O)Nc1cccc(-c2nn[nH]n2)c1`, the Potency result was “inactive”.

For the compound `COCCOCCOCCOC`, the Potency entry was “inactive”.

For the compound `CN(C)CCOCCN(C)CCO`, the Potency result is “inactive”.

For the compound `CCc1nccnc1C`, the Potency entry is “inactive”.

`SCCSCCS`: the Potency result is “inactive”.

As for `C=C(C)C(=O)OCCCCCCOC(=O)C(=C)C`, the Potency entry was “inactive”.

In the case of `CC(=O)c1ccc(OCC(=O)N2CCCCC2)cc1`, the Potency result was “inactive”.

As for `Nc1cc(Cl)cc(S(=O)(=O)O)c1O`, the Potency result was “inactive”.

Turning to `Cc1ccccc1C(=O)N1CC/C(=N\OS(=O)(=O)O)c2ccc(Cl)cc21`, the Potency result was “inactive”.

For `CCCCCCCC/C=C\CCCCCCCC(=O)OC[C@@H](O)[C@H]1OC[C@H](O)[C@H]1O`, the Potency entry is “inactive”.

As to `CCCCC(=O)N(C)C`, the Potency result is “inactive”.

On to `CN(C)CCCNCCC#N`, for which the Potency result was “inactive”.

Take `C=COCCOCCOC=C`: the Potency entry is “inactive”.

As to `Cc1ccc(S(=O)(=O)NC(=O)NC2CCCCCCC2)cc1`, the Potency result is “inactive”.

Consider `OC(CCN1CCCCC1)(c1ccccc1)c1ccccc1`, for which the Potency is 23.7 µM (active).

`C[N+](C)(C)CC(O)CCl` (stereo not given): the Potency result was “inactive”.

A short description of a further experiment: qHTS assay for identifying genotoxic compounds that show differential cytotoxicity against isogenic chicken DT40 cell lines with known DNA damage response pathways - Rad54/Ku70 mutant cell line (AID 743015). Note: nearly all actives have a fitted effect of over 60% in size. The note with it: DT40 Rad54/Ku70 mutant viability, CellTiter-Glo, 40 h; series mostly up to 66.8 µM.
Turning to `O=C(O)c1ccccc1C(=O)OCc1ccccc1`, the Potency result is “inactive”.

As for `Cc1ccc2c(c1)c1c3n2CCNC3CCC1` (stereo not given), the Potency was 16.8 µM (active).

Consider `O=C(O)c1ccccc1C(=O)Nc1ccc(S(=O)(=O)Nc2nccs2)cc1`, for which the Potency entry is “inactive”.

For the compound `C[C@H](CCC(=O)O)[C@H]1CC[C@H]2[C@@H]3[C@H](O)C[C@@H]4C[C@H](O)CC[C@]4(C)[C@H]3C[C@H](O)[C@]12C`, the Potency entry was “inactive”.

On to `CC(CC(=O)O)CC(C)(C)C` (stereo not given), for which the Potency entry is “inactive”.

For the compound `CCCOCCOCCOCCO`, the Potency result was “inactive”.

Consider `COc1ccc(/C=N/NC(=O)c2ccncc2)cc1OC`, for which the Potency result was “inactive”.

As for `C1=C\CC/C=C\CC/1`, the Potency entry was “inactive”.

In the case of `O=C(O)/C=C/c1ccccc1`, the Potency entry is “inactive”.

Turning to `Cn1c(=O)c2c(ncn2CC2OCCO2)n(C)c1=O`, the Potency entry is “inactive”.

For the compound `Nc1ccc(S(=O)(=O)Nc2ccccn2)cc1`, the Potency entry was “inactive”.

Take `O=S(=O)(O)CCO`: the Potency result was “inactive”.

As for `CCN(CCC#N)c1ccccc1`, the Potency entry is “inactive”.

As for `CC(=O)OCCCc1ccccc1`, the Potency result is “inactive”.

Turning to `CCCCCC(=O)OCC`, the Potency result was “inactive”.

Consider `COCC(=O)Nc1c(I)c(C(=O)NCC(O)CO)c(I)c(C(=O)N(C)CC(O)CO)c1I` (stereo not given), for which the Potency result is “inactive”.

Regarding `CCCCCCCCCOCC1CO1` (stereo not given), the Potency entry is “inactive”.

As to `O=C1NC2NC(=O)NC2N1` (stereo not given), the Potency result is “inactive”.

In the case of `COc1cc2c3cc1Oc1cc(ccc1O)C[C@@H]1c4c(cc(OC)c(O)c4Oc4ccc(cc4)C[C@@H]3N(C)CC2)CC[N+]1(C)C`, the Potency result was “inactive”.

As to `O=C(O)C(=O)Nc1cccc(-c2nn[nH]n2)c1`, the Potency entry is “inactive”.

`COCCOCCOCCOC`: the Potency entry is “inactive”.

With `CN(C)CCOCCN(C)CCO`, the Potency result is “inactive”.

For the compound `CCc1nccnc1C`, the Potency result is “inactive”.

In the case of `SCCSCCS`, the Potency result was “inactive”.

As to `C=C(C)C(=O)OCCCCCCOC(=O)C(=C)C`, the Potency result is “inactive”.

For `CC(=O)c1ccc(OCC(=O)N2CCCCC2)cc1`, the Potency entry is “inactive”.

Take `Nc1cc(Cl)cc(S(=O)(=O)O)c1O`: the Potency result is “inactive”.

As to `Cc1ccccc1C(=O)N1CC/C(=N\OS(=O)(=O)O)c2ccc(Cl)cc21`, the Potency result was “inactive”.

On to `CCCCCCCC/C=C\CCCCCCCC(=O)OC[C@@H](O)[C@H]1OC[C@H](O)[C@H]1O`, for which the Potency entry is “inactive”.

For the compound `CCCCC(=O)N(C)C`, the Potency result was “inactive”.

Regarding `CN(C)CCCNCCC#N`, the Potency result was “inactive”.

`C=COCCOCCOC=C`: the Potency entry was “inactive”.

For the compound `Cc1ccc(S(=O)(=O)NC(=O)NC2CCCCCCC2)cc1`, the Potency entry was “inactive”.

As to `OC(CCN1CCCCC1)(c1ccccc1)c1ccccc1`, the Potency was 21.1 µM (active).

Regarding `C[N+](C)(C)CC(O)CCl` (stereo not given), the Potency entry was “inactive”.
